About 1,900 (0.47%) of roughly 400,000 compounds were called active. About 14% were inconclusive and are not listed. Calls come from the whole dose curve; as a rule, active = well fitted cell-killing curve with a large enough effect; inconclusive = small, poorly fitted or top-dose-only effect, or effect the other way; inactive = no such curve, though single readings can be large or run the other way. Shown is part of a subset that was picked to be rich in actives.
Potency is the fitted concentration of half-maximal effect.

This test can be described thus: Viability Counterscreen for Primary qHTS for Inhibitors of ATXN expression. Note: nearly all actives have a fitted effect of over 40% in size. The settings on record: S2 cells (HEK-293 line with an ATXN2-luciferase reporter) viability, CellTiter-Fluor protease fluorescence, 24 h; series mostly up to 56.7 µM; activity change, negative = cytotoxicity: at the top concentration. The text has this: Spinocerebellar ataxia type 2 (SCA2) is a multisystem neurodegenerative disease caused by a dominantly-acting mutation leading to expansion of a polyQ domain in the ataxin-2 protein (ATXN2). SCA2 patients develop progressive ataxia and later lose function in other neuronal systems. Prominent parkinsonian signs develop in some patients. Similar to many neurodegenerative disorders, no symptomatic or disease-modifying treatments are known.
The primary objective of the proposed research is to identify compounds inhibiting ATXN2 expression and to test them for efficacy in SCA2 mouse models. To this end, we have developed a cell-based assay paired with an in vivo mouse model using identical luciferase expression constructs. This approach takes advantage of an ATXN2-luciferase transgene, with the luciferase gene flanked by the upstream and downstream portions of the ATXN2 gene. This primary assay was tested against the NIH Molecular Libraries Small Molecule Repository (MLSMR).
NIH Chemical Genomics Center [NCGC]
NIH Molecular Libraries Probe Centers Network [MLPCN]
Assay Submitter (PI): Daniel Scoles, University of Utah
PROTOCOL TABLE (as described by Inglese J, Shamu CE and Guy RK. 2007)
SEQUENCE No. (e.g., 1, 2, 3, etc.); […] (e.g., Cells, Incubation, Reagent, etc.); VALUE; DESCRIPTION.
1; Cells; 4 uL; white, solid bottom, 1536-well Greiner assay plate.
2; Incubation; 2 hr; 37 degree C in 5% humidified CO2.
3; Compounds; 23 nL; Kalypsis pintool (Wako USA) equipped with a 1536-well pin head.
4; Incubation; 24 hr; 37 degree C in 5% humidified CO2.
5; Reagent; 1 uL; Gly-Phe-7-Amino-4-trifluoromethylcoumarin.
6; Incubation; 30 min; 37 degree C in 5% humidified CO2.
7; Detection; Fluorescence; ViewLux plate reader (PerkinElmer).
8; Reagent; 3 uL; SteadyGlo luciferase solution (Promega).
9; Incubation; 5 min; room temperature.
10; Detection; Luminescence; ViewLux plate reader (PerkinElmer).
NOTES (numbers refer to Sequence numbers above)
1. S2 cells expressing ATXN2-luciferase reporter were suspended in phenol-red free DMEM and dispensed in assay plates using a Multidrop Combi dispenser (Thermo Fisher Scientific).
2. Assay plates were incubated. Evaporation was prevented by covering assay plates with metal lids containing holes to allow gas diffusion.
3. […] Vehicle-only plates, with DMSO being pin-transferred to columns 5-48, were inserted uniformly at the beginning and the end of each library to monitor and record any shifts in assay performance.
5. 125 uM Gly-Phe-7-Amino-4-trifluoromethylcoumarin (MP Biomedicals) working concentration was used at a final concentration of 25 uM.
7. To assess cell viability; the assay plates were read using the ViewLux high-throughput CCD imager (PerkinElmer), wherein single end-point fluorescence measurement was acquired (excitation 405/10; emission 540/25 nm).
8. Detection reagent SteadyGlo Luciferase (Promega) was added to the assay plate.
10. Luminescence is then measured on the ViewLux imager equipped with a clear emission filter using a 2 sec exposure. All screening operations were performed on a fully integrated robotic system (Kalypsys) containing one RX-130 and two RX-90 anthropomorphic robotic arms (Staubli).
Inglese J, Shamu CE and Guy RK, Reporting data from high throughput screening of small molecule libraries, Nature Chemical Biology, 2007, 3(8): 438-441. doi.org/10.1038/nchembio0807-438.
In general terms: A counterscreen serves to expose hits that act by an unwanted route or on another target.
Turning to `COc1ccc(CCCNC(=O)C2Cc3c(-c4cccc(C(N)=O)c4)ccnc3O2)cc1` (centres undefined), the “activity change, negative = cytotoxicity” value was -25.5% (inactive).

Regarding `O=C(CCl)Nc1ccc(Sc2ccc(NC(=O)CCl)cc2)cc1`, the Potency is 11.2 µM (active).

For `O=c1ccc2c(-c3ccccc3S(=O)(=O)O)c3ccc(O)c(O)c3oc-2c1O`, the Potency is 10 µM (active).

Consider `C[C@@H]1CCC[C@H](C)N1CCCC(O)(c1ccccc1)c1ccccn1` (some centres undefined), for which the “activity change, negative = cytotoxicity” value is -7.16% (inactive).

With `O=C1NC(CC(=O)N2CCC(n3c(C4CCC4)nc4cccnc43)CC2)c2ccccc21` (centres undefined), the “activity change, negative = cytotoxicity” value was -16% (inactive).

Consider `CCC(CO)Oc1cc(NC(=O)c2ccc(Cl)cc2)c2ncn(C(C)C)c2c1` (centres undefined), for which the “activity change, negative = cytotoxicity” value is -15.2% (inactive).

With `CCOC(=O)N1CCN(S(=O)(=O)c2ccc(OC)cc2)CC1`, the “activity change, negative = cytotoxicity” value was -16.8% (inactive).

With `CCN1C(=O)N[C@@H](c2ccccc2)C(C(=O)OC)=C1C`, the “activity change, negative = cytotoxicity” value was 0.354% (inactive).

As for `COc1cc(C(=O)N2CCC(c3ccncc3)CC2)cc(OC)c1OC`, the “activity change, negative = cytotoxicity” value was -4.24% (inactive).

Consider `CCN(CC)CCOC(=O)c1ccc(NC(=O)CNC(=O)c2ccccc2)cc1`, for which the “activity change, negative = cytotoxicity” value is -6.36% (inactive).

Turning to `Cc1c(C(=O)NCC2CCCN(C)C2)cnn1-c1nccc(-c2ccco2)n1` (centres undefined), the “activity change, negative = cytotoxicity” value was -11.9% (inactive).

For the compound `CCOc1ccc(N2CC(c3nc4ccccc4n3CCOc3ccc(OC)cc3)CC2=O)cc1` (centres undefined), the “activity change, negative = cytotoxicity” value is -34.3% (inactive).

For the compound `CCc1nc2c(OCc3ccc(F)c(F)c3)cccn2c1N(C)C(=O)c1ccco1`, the “activity change, negative = cytotoxicity” value is -26% (inactive).

As for `Oc1ccc(N=Nc2nccs2)c(O)c1`, the Potency is 10 µM (active).

As for `COC(=O)[C@@H]1C[C@H](NC(=O)c2ccccc2C(F)(F)F)CN1Cc1cccc(O)c1`, the “activity change, negative = cytotoxicity” value is -18.1% (inactive).

Turning to `Cc1ccc2c(C)nc(N3CCCC(C(=O)NC(C)(C)CO)C3)nc2c1` (centres undefined), the “activity change, negative = cytotoxicity” value is -1.89% (inactive).

For `CC(C)(C)C1CCc2c(sc(NC(=O)c3ccccc3F)c2C(=O)N2CCCCC2)C1` (centres undefined), the “activity change, negative = cytotoxicity” value is -15.6% (inactive).

With `Cn1nccc1C(=O)NCC1CCC2(CCN(Cc3c(O)ccc4ccccc34)CC2)O1` (centres undefined), the “activity change, negative = cytotoxicity” value was -8.44% (inactive).

On to `O=C(c1ccccc1)N1CCN(C(=O)c2cc3nc(-c4ccccc4)cc(C(F)(F)F)n3n2)CC1`, for which the Potency entry was “inactive”.

As for `COCCSc1nnc(NC(=O)CCS(=O)(=O)Cc2ccccc2)s1`, the “activity change, negative = cytotoxicity” value is -32.4% (inactive).

With `CC(C)C[C@H]1CNC(=S)N1C[C@H]1CCCN1C[C@H](Cc1ccc(O)cc1)N1C[C@H](Cc2ccc(O)cc2)N(CC2CCCCC2)C1=S`, the Potency was 31.6 µM (active).

Regarding `Cc1cccc(C(=O)Nc2ccc(S(=O)(=O)N3CCCCC3c3cccnc3)cc2)c1` (centres undefined), the Potency is 14.1 µM (active).

With `Cc1ccc2cccc(NC(=O)c3cccc4ccccc34)c2n1`, the “activity change, negative = cytotoxicity” value is -34.8% (inactive).

With `Cc1ccc(/C=N/NC(=O)C2=NNC(c3ccccc3)(c3ccccc3)C2)c(O)c1`, the “activity change, negative = cytotoxicity” value was -18.9% (inactive).

`CCS(=O)(=O)Nc1cc(C(=O)N2C[C@@H](C)O[C@@H](C)C2)c2c(c1)nc(-c1ccccc1)n2C`: the “activity change, negative = cytotoxicity” value is -11.8% (inactive).

In the case of `CC(C)(C)c1ccc(S(=O)(=O)Nc2ccc(O)c(Sc3nc4ccccc4s3)c2)cc1`, the “activity change, negative = cytotoxicity” value was -34.1% (inactive).

Turning to `CCCS(=O)(=O)c1ncc(Cl)c(C(=O)Nc2scc(-c3ccccc3)c2C(=O)OCC)n1`, the Potency was 15.8 µM (active).

`CCCCN1CC(c2nc3ccccc3n2CCCCOc2ccc(C)cc2C)CC1=O` (centres undefined): the Potency was 25.1 µM (active).

Turning to `COC(=O)c1ccc(CN2C(=O)C(Cc3ccccc3)ON=C2c2ncccc2C)o1` (centres undefined), the “activity change, negative = cytotoxicity” value is -17.5% (inactive).

For the compound `C/C(CC1CC(C)(C)OC1=O)=N/Nc1nc(-c2ccccc2)cs1` (centres undefined), the “activity change, negative = cytotoxicity” value is -37.1% (inactive).

As for `CNN/C(N=Cc1ccc([N+](=O)[O-])s1)=N\S(=O)(=O)c1cc(C)c(Cl)cc1SCc1ccccc1`, the “activity change, negative = cytotoxicity” value was -34.8% (inactive).

Consider `CC(=O)Nc1cncc(-c2ccccc2CO)n1`, for which the “activity change, negative = cytotoxicity” value is -8.75% (inactive).

For the compound `COc1cnc(-c2ccccn2)nc1Oc1ccc(C(C)(C)C)cc1`, the Potency was 10 µM (active).

Consider `OC(c1ccc(F)cc1)c1ncc(-c2cccc(C(F)(F)F)c2)[nH]1` (centres undefined), for which the “activity change, negative = cytotoxicity” value is -35.2% (inactive).

For the compound `O=S(=O)(c1ccc(F)cc1)N1CCN(Cc2ccccc2C(F)(F)F)CC1`, the “activity change, negative = cytotoxicity” value was -24.4% (inactive).

On to `CCOc1ccccc1C(=O)Nc1ccc(S(=O)(=O)N2CCCCC2c2cccnc2)cc1` (centres undefined), for which the “activity change, negative = cytotoxicity” value is -18% (inactive).

Consider `O=CNc1cc(-c2ccc(C(=O)N3CCOCC3)cc2)cn2c(-c3ccc(F)cc3)cnc12`, for which the “activity change, negative = cytotoxicity” value was -26.1% (inactive).

As to `COc1cccc(NC(=O)C2CCN(c3cc(C)nc4c(-c5ccc(Cl)cc5)c(C)nn34)CC2)c1`, the “activity change, negative = cytotoxicity” value was -19.3% (inactive).

In the case of `CC(C(=O)O)c1ccc(C2CCCCC2)c2ccccc12` (centres undefined), the “activity change, negative = cytotoxicity” value is -15.4% (inactive).

For `CCCS(=O)(=O)NCc1c(C)ncc2c1CCN(C(=O)c1ccc(F)c(F)c1)C2`, the “activity change, negative = cytotoxicity” value is -6.2% (inactive).

For the compound `COc1ccc(NC(=O)C2(C)Cc3c(-c4cccc(NC(C)=O)c4)ccnc3O2)cc1OC` (centres undefined), the “activity change, negative = cytotoxicity” value was -26.5% (inactive).

As to `O=C1CCNCCN1[C@H](CO)Cc1ccccc1`, the “activity change, negative = cytotoxicity” value was -14.8% (inactive).

Take `COc1ccc(CS(=O)/C(Cl)=C(/Cl)C(=O)Nc2ccc(OC)nc2)cc1` (centres undefined): the Potency was 1.89 µM (active).

On to `O=C(CSc1ncn[nH]1)Nc1ccc(Br)cc1Br`, for which the “activity change, negative = cytotoxicity” value is -18.1% (inactive).

As for `COc1ccc(NC(=O)C2Cc3c(-c4ccc5c(c4)OCO5)ccnc3O2)cn1` (centres undefined), the “activity change, negative = cytotoxicity” value was -16.8% (inactive).

On to `CCOC(=O)[C@]12CCCC=C1N(Cc1ccc3c(c1)OCO3)C(=O)[C@H](CC(=O)NCc1cccs1)C2`, for which the “activity change, negative = cytotoxicity” value is -20.6% (inactive).

Turning to `CC(O)CNCCOc1cccc(Oc2ccccc2)c1` (centres undefined), the “activity change, negative = cytotoxicity” value was -31% (inactive).

On to `CCc1nc2c(OCc3ccc(Cl)cc3Cl)cccn2c1N(C)C(=O)C(C)C`, for which the Potency is 22.4 µM (active).

Turning to `COc1cc(-c2cccnc2)cc2c1OCCN(C(=O)Cc1csc(C)n1)C2`, the “activity change, negative = cytotoxicity” value was -16.2% (inactive).

The values above are taken from PubChem BioAssay AID651635 (National Center for Advancing Translational Sciences (NCATS), 2012).
